rRNA inh HTS: inhibitors of bacterial rRNA selective over humanized ribosomes; E. coli WT GFP vs humanized-ribosome RFP mutants, fluorescence, 24 h; active compounds read low; DMSO median 0, no signal -100; GFP signal change (wild-type ribosome), % (test concentration not listed); actives 1.6% (n = 350,000); AID 720706;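 active means significant combined selectivity score with lowered wild-type GFP, culture density cut under 30%, mutant RFP and density less affected; inactive means any of these conditions unmet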
PvdQ acylase: P. aeruginosa PvdQ acylase inhibition; purified PvdQ acylase, fluorescence plate reader; inhibition, % at 10 µM; actives 0.063% (n = 340,000); AID 488965; in the data active means inhibition above about 30%, passing the limit was not always enough;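 further: 0% = vehicle neutral wells and 100% = reference inhibitor wells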
ERAP1 inh: blocks human ERAP1 aminopeptidase activity | Q9NZ08 | recombinant ERAP1, Leu-AMC fluorescence, 60 min | inhibition, % at 10.7 µM | actives 0.15% (n = 340,000) | AID 652197;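 active means mean replicate inhibition of at least 30%, or all replicates individually reaching that 30% level; inactive means mean below 30% and not every replicate reaching it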;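 further: 0% = neutral control wells and 100% = L-leucinethiol positive control wells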
Target sequence (Q9NZ08 whole entry, looked up): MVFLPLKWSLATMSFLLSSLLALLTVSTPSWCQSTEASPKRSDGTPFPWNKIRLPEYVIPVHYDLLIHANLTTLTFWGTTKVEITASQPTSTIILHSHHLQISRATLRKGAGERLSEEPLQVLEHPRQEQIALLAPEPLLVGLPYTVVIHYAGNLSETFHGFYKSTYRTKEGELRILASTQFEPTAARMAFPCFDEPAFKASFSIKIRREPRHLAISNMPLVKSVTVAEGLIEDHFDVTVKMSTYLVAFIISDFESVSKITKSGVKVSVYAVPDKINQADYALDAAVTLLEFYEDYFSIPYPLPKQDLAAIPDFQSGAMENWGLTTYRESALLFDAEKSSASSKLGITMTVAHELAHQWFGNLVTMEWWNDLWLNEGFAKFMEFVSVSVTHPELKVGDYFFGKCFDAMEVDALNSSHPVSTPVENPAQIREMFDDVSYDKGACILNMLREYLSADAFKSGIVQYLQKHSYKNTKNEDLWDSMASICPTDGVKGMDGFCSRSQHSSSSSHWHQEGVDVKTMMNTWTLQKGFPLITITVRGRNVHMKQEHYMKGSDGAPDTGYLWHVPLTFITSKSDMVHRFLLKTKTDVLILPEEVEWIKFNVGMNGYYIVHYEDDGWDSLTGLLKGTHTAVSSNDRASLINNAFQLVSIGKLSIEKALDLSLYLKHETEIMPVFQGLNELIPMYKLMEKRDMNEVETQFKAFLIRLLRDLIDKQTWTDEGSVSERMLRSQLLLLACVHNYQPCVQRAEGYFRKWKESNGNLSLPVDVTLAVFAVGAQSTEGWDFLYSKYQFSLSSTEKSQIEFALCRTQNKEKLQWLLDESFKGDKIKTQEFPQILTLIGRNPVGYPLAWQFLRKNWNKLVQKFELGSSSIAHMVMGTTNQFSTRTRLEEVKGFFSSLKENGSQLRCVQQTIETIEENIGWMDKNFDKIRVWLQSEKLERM
CFTR F508del cor: CFTR F508del correction in bronchial cells; activity (quench increase), % at 7.58 µM; actives 0.36% (n = 350,000); AID 720511; CFBE cells, YFP halide quenching; stimulated with forskolin plus potentiator P3; % fluorescence drop versus neutral controls;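 active means mean added fluorescence quench of at least 8% versus neutral control, with both replicates also reaching 8%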;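 further: cells transiently co-express mutant CFTR-F508del with the halide-sensitive YFP; corrector assay measuring rescue of mutant channel to the surface after 24 h compound exposure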
ARNT TACC3 PPI: disruptors of human ARNT/TACC3 interaction. Q9Y6A5. AlphaScreen His-ARNT PAS-B/GST-TACC3 binding, luminescence; TACC3 fragment carries E629A point mutation. inhibition, % at 9.99 µM. actives 0.66% (n = 390,000). AID 623870;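 active means mean inhibition of replicates at least 50% and at least half of replicates each reaching 50%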;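 further: 0% = complete ARNT plus TACC3 wells and 100% = ARNT alone without TACC3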
Starred values were filed as active, the others as inactive; · = no result given; ! = repeats disagree. This is a sample that favours compounds with a hit; in the whole collection about 2.1% have one here.

SMILES | rRNA inh HTS | PvdQ acylase | ERAP1 inh | CFTR F508del cor | ARNT TACC3 PPI
CC(C)C#Cc1cnc2c(c1)C(=O)N([C@@H](C)CO)C[C@@H](C)[C@H](CN(C)C(=O)c1cnccn1)O2 | 2 | · | -6 | 2 | -13
Cc1noc(C)c1NC(=O)N(C)C[C@H]1Oc2c(NS(=O)(=O)c3ccc(F)cc3)cccc2C(=O)N([C@@H](C)CO)C[C@H]1C | 0 | · | 3 | -2 | -5
C1CCC(C(CC2CCCCN2)C2CCCCC2)CC1 (stereo not given) | -57 | -4 | -5 | 9.9*! | 6
O=C(C[C@@H]1C=C[C@@H](NC(=O)Nc2cc(F)ccc2F)[C@H](CO)O1)NCCCN1CCOCC1 | 2 | · | -3 | 0 | 3
N#CC1=C2N=C(N)c3ccccc3N2C2=C(C(=O)CCC2)C1c1ccc(F)cc1 (stereo not given) | -32* | -3 | 1 | -2 | 8
COc1ccc(CN(C)C[C@H]2OCCCC[C@@H](C)Oc3ccc(NC(=O)C4CCCCC4)cc3C(=O)N([C@@H](C)CO)C[C@H]2C)cc1 | 1 | · | 2 | 0 | 1
COc1ccc(C2C(C(=O)c3ccccc3)N3c4ccccc4C=CC3C2[N+](=O)[O-])cc1 (stereo not given) | -18 | -12 | 6 | 23* | -6
O=C(/C=C/c1ccc(Cl)cc1)NC(=S)Nc1ccccc1C(=O)O | -18* | 7 | -6 | -4 | 1
CS(=O)(=O)N(CC(=O)N1CCOCC1)c1ccc(Cl)cc1 | 16 | -11 | -4 | -1 | -1
CCN(CC)S(=O)(=O)c1cc(NC(=O)C(C)Nc2ccccc2N2CCOCC2)ccc1C (stereo not given) | -21 | 9 | -1 | -1 | 5
O=C(C[C@H]1CC[C@@H](NC(=O)Nc2ccccc2F)[C@@H](CO)O1)NCc1ccc(-c2ccccc2)cc1 | -45 | · | 0 | -2 | ·
Fc1cccc(CCN2C(=S)NC[C@@H]2CC2CCCCC2)c1 | -23* | 13 | 2 | 1 | -4
C/C(=N\NC(=O)c1ccc(Cl)cc1)c1ccccn1 | -30 | -17 | -1 | -5 | 82*
Cc1cccc(N2C(=O)C(O)=C(C(=O)c3cccs3)C2c2ccc(C(C)C)cc2)n1 (stereo not given) | -23* | -3 | -2 | -1 | 3
C[C@@H]1CN([C@H](C)CO)C(=O)c2cccc(NC(=O)c3cnccn3)c2O[C@H]1CN(C)S(=O)(=O)c1cn(C)cn1 | 5 | · | 2 | 1 | ·
N#CC1=C(N)Oc2cc(N)ccc2C1c1cccc(F)c1 (stereo not given) | 16 | -7 | -1 | 10* | -7
CCC(=O)N1[C@H](C(=O)N(C)C)[C@@H](CO)[C@@H]2Cn3c(ccc(-c4ccccc4)c3=O)[C@@H]21 | 5 | · | · | -3 | ·
Cc1ccccc1C(=O)Nc1cccc(C(=O)N/N=C/c2ccccn2)c1 | -13 | -18 | -4 | 1 | 46*
COc1ccc(C2=Nc3ccccc3NC(=O)C2N(C(=O)c2ccnc3ccccc23)c2ccccc2)cc1 (stereo not given) | -21* | · | 0 | -8 | ·
CCOc1ccc2[nH]c3c(N4CCN(C(=O)c5ccco5)CC4)ncnc3c2c1 | -36* | · | 1 | 0 | ·
COc1ccc(S(=O)(=O)N(C)C[C@@H]2Oc3ccc(NC(=O)NC(C)C)cc3CC(=O)N([C@H](C)CO)C[C@H]2C)cc1 | 0 | · | 4 | 1 | -2
O=C(NCCCn1ccnc1)c1ccc(Cl)cc1[N+](=O)[O-] | · | -10 | -1 | 4 | ·
Cc1cc(C(=O)Nc2cccc3c2O[C@H](CN(C)CC2CCCCC2)[C@H](C)CN([C@H](C)CO)C3=O)n(C)n1 | 3 | · | 2 | 3 | 8
O=C1c2ccccc2C(c2nnnn2Cc2ccccc2)N1Cc1cccs1 (stereo not given) | -26* | · | · | -2 | ·
O=C(/C=C/c1ccccc1Cl)NCc1ccccc1 | · | -15 | · | · | 2
SMILES | rRNA inh HTS | PvdQ acylase | ERAP1 inh | CFTR F508del cor | ARNT TACC3 PPI
CCOC(=O)c1sc(=S)n(C)c1NC(=O)c1ccc(C(C)(C)C)cc1 | -31 | 5 | · | -2 | 1
Cc1ccc(OCCCC(=O)N(C)CC(=O)Nc2ccccc2Cl)cc1 | -13 | 11 | 5 | -1 | -5
Cc1cc(Br)ccc1NC(=O)c1ccco1 | -22* | -16 | 1 | -1 | 1
C[C@H](CO)N1C[C@H](C)[C@@H](CN(C)Cc2cccc(F)c2)Oc2ncc(-c3cccc(F)c3)cc2C1=O | -2 | · | · | -1 | ·
CCOC(=O)Cn1nnc(-c2ccc([N+](=O)[O-])cc2)n1 | 7 | -15 | 16 | -3 | -3
COc1ccc(NC(=O)Nc2ccc3c(c2)[C@@H]2C[C@H](CC(=O)NCc4ccc5c(c4)OCO5)O[C@@H](CO)[C@@H]2O3)cc1 | 0 | · | 1 | 1 | -6
C[C@@H]1CN([C@@H](C)CO)C(=O)c2c(c3ccccc3n2C)-c2ccccc2CO[C@H]1CN(C)S(=O)(=O)Cc1ccccc1 | -2 | · | -2 | 1 | 0
O=C(C[C@H]1CC[C@@H](NC(=O)c2cccc(F)c2)[C@@H](CO)O1)Nc1nccs1 | -1 | · | 0 | -3 | 17
CCOC(=O)CCc1c(C)c2ccc(OC3CCCCC3=O)cc2oc1=O (stereo not given) | -21* | -14 | -2 | -1 | 2
O=C(C[C@H]1C=C[C@@H](NC(=O)c2ccncc2)[C@@H](CO)O1)NCC1CCCCC1 | -3 | · | -2 | -1 | 1
CCc1cc(C(=O)Nc2nc(-c3ccccn3)cs2)sc1C | -46 | -10 | -2 | 1 | 65*
Cc1ccc(C)c(OCC(=O)NNC(=O)c2ccc(NC(=O)C3CC3)cc2)c1 | -37* | -14 | -1 | 4 | 0
Cc1nc(C(=O)N2CCc3c([nH]c4ccccc34)C2c2ccccn2)cs1 (stereo not given) | -20* | 5 | 1 | -1 | 12
COc1ccc(CN(C)S(=O)(=O)c2nnc(NC(=O)c3cccc(OC)c3)s2)cc1 | -9 | -8 | -1 | -4 | 6
COCC#Cc1cnc2c(c1)C(=O)N([C@H](C)CO)C[C@@H](C)[C@@H](CN(C)Cc1ccc(F)cc1)O2 | 2 | · | 4 | 2 | -1
COc1ccc2c3c([nH]c2c1)[C@H](CO)N(Cc1cc(F)ccc1F)CC31CN(C)C1 | 1 | · | 40* | 3 | ·
O=C(CCc1ccccc1)NC(NC(=S)Nc1ccc(Br)cc1)C(Cl)(Cl)Cl (stereo not given) | -12 | -9 | 8 | 1 | -5
COc1ccc(N2CCN(Cc3nc(Cc4cccc(F)c4)no3)C(C)C2)cc1 (stereo not given) | -23* | -8 | 2 | -2 | 17
C=CCN(C(=O)c1csnn1)C(C(=O)NC1CCCCC1)c1ccc(Cl)cc1 (stereo not given) | -4 | -3 | -2 | -1 | 5
C=CC[C@H]1C=C[C@@H](C(C(=O)OC)C(=O)OC)CN1C(C)=O | -2 | -10 | 1 | 4 | 57*
COc1ccc2c3c([nH]c2c1)[C@H](CO)N(C(=O)CN1CCOCC1)CC31CCN(C)CC1 | 2 | · | 2 | 1 | ·

Screens (PubChem BioAssay)
